# Results from PubChem BioAssay AID778 (Sanford-Burnham Center for Chemical Genomics, 2007).
# Out of some 96,000 compounds screened, about 20,000 (21%) were called active. Only a sample is shown. A number with no mark means an inactive call.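 The calls were made as follows: active = CYP2C19 inhibition above a set limit at 5 µM in the primary screen (cut at about 50% in these data); inactive = the rest.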
# Target: Cytochrome P450 2C19 (Homo sapiens) (UniProt P33261)
# Assay: blockers of cytochrome P450 2C19 activity – biochemical, luminescence, ADME assay, primary screen (AID 778);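 also: plate controls were negative control wells for no effect and 2.5 mM tranylcypromine positive control for full effect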
# Settings: CYP2C19 Supersomes, luciferin-H EGE luminescence, 30 min; at 5 µM; active compounds read high
# Chain of Cytochrome P450 2C19 (Homo sapiens) (P33261 whole entry, looked up): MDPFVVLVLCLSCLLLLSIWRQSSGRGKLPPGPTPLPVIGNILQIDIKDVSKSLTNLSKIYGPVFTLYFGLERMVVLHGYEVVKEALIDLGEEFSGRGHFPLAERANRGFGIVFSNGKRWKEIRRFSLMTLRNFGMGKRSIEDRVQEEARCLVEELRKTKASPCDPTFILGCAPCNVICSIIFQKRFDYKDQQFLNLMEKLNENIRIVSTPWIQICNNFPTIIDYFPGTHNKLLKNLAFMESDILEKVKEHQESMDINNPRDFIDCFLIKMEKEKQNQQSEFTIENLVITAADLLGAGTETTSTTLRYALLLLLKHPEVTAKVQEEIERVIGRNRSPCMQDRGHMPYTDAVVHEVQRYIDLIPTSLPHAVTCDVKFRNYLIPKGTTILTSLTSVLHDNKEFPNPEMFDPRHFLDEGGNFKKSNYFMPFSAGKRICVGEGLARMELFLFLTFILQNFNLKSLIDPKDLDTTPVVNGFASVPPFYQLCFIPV
row,SMILES,inhibition
1,CCC(C)(C(=O)NC1CCCC1)N(C(=O)CNC(C)=O)c1ccc(C)cc1 (stereo not drawn),21.1%
2,O=c1c(-c2ccccc2)coc2c(CN3CCOCC3)c(O)ccc12,10.1%
3,COc1ccc(C2C3=C(OC(C)=O)c4ccccc4C3=Nc3c2c(=O)n(C)c(=O)n3C)cc1 (stereo not drawn),-6.9%
4,CCCCc1nc2ccccc2c(=O)n1NC(=O)c1c(O)c2cccc3c2n(c1=O)CC3,8%
5,CC(Oc1ccc(Cl)cc1Cl)C(=O)/C=C/N(C)C (stereo not drawn),60.1% (active)
6,COCCOC(=O)C1=C(C)NC(=O)CC1c1cc2c(cc1Br)OCO2 (stereo not drawn),83.7% (active)
7,COc1ccc(-c2[nH]nc3c2C(c2ccncc2)C(C#N)=C(N)O3)cc1 (stereo not drawn),-1.2%
8,O=C(Nc1ccc(Br)cc1)c1cccc(NC(=O)C2C3CC4OC(=O)C2C4C3)c1 (stereo not drawn),24.6%
9,CC1=NN(C(C)C)C(=O)C1,-6.9%
10,O=C(c1cccs1)N1CCN(C(=O)N2CCOCC2)CC1,2.3%
11,O=C(Nc1cccnc1)c1ccc2c(c1)OCO2,35.6%
12,CCC(C)NC(=O)CCCc1ccccc1 (stereo not drawn),58.1% (active)
13,COc1ccc(-c2nnn(CC(=O)N(CCO)C(C(=O)NC3CCCC3)c3ccc(F)cc3)n2)cc1 (stereo not drawn),7.8%
14,COc1cc(/C=N/O)cc(Br)c1OS(=O)(=O)c1ccc(C)cc1,73.4% (active)
15,CCOC(=O)c1c(-c2ccccc2)csc1NC(=S)NC(=O)c1ccccc1,-8.6%
16,CCOC1CCCCC1NS(=O)(=O)c1ccc(Cl)cc1 (stereo not drawn),69.5% (active)
17,COc1ccc(OC)c(C(=O)c2ccc(C(=O)O)cc2)c1,-2.7%
18,Cc1cccc(N2CCN(Cc3c(C)n(C)n(-c4ccccc4)c3=O)CC2)c1C,15.2%
19,O=C(CCc1ccccc1)Nc1cccc(-c2nnc(-c3ccco3)o2)c1,18.2%
20,CCC(CC)c1nnc(NS(=O)(=O)Cc2ccccc2)s1,-10.5%
21,COCCN(C(=O)CCC(=O)Nc1ccccn1)C(C(=O)NCCC(C)C)c1ccc(OC)cc1 (stereo not drawn),42.4%

row,SMILES,inhibition
1,O=C(Nc1ncccn1)c1cccs1,-3.9%
2,CCOC(=O)C1CCN(C(=O)C2CCN(S(=O)(=O)CC)CC2)CC1,-18.2%
3,Cn1c(=NC(=O)c2cnccn2)sc2ccccc21,-2.4%
4,Cc1ccc(C(=O)N2CCN(C(=O)N3CCOCC3)CC2)cc1,7.4%
5,Cc1ccc(CNC(=O)C2CCCN2C(=O)NCc2ccccc2)cc1 (stereo not drawn),0.7%
6,CN(C)S(=O)(=O)c1ccc(NC(=O)COC(=O)c2n[nH]c3ccccc23)cc1,-17.2%
7,CCOC(=O)N1CCN(C(=O)CSc2nnc(-c3c[nH]c4ccccc34)n2CCOC)CC1,4.5%
8,Cn1c(=O)n(C)c2cc(/C=N/NC(=O)c3cccc(Br)c3)ccc21,6.4%
9,CC(c1ccccn1)N(CCN(C)C)C(=S)Nc1ccccc1F (stereo not drawn),13.7%
10,C#CC(C)(C)NC(=O)CSc1nc2c(c(=O)n(C)c(=O)n2C)n1CCCC,-7.1%
11,O=C(Nc1ccccc1)Nc1ccccc1C(=O)NCc1ccco1,79.3% (active)
12,CCN(c1ccccc1)S(=O)(=O)c1ccc(NC(=O)C(C)(C)C)cc1,9.3%
13,O=C(CN1CCN(S(=O)(=O)c2ccc3ccccc3c2)CC1)NC(=O)NC1CCCCC1,73.3% (active)
14,Cn1c(=O)[nH]c(=O)c2c1nc(N(CCO)Cc1ccccc1)n2Cc1ccccc1Cl,9.3%
15,OC(COc1cccc(OCC(O)CN2CCCC2)c1)CN1CCCC1 (stereo not drawn),0.1%
16,Cc1[nH][nH]c(=O)c1N=Nc1ccccc1,13.3%
17,Cc1nn(Cc2ccccc2)c(Cl)c1C(=O)OC1CCOC1=O (stereo not drawn),63.5% (active)
18,CC1CCCC(NC(=O)CSc2nccn2C)C1C (stereo not drawn),97.2% (active)
19,COc1ccc(S(=O)(=O)N2CCCC(C(=O)N3CCN(C)CC3)C2)cc1C (stereo not drawn),30%
20,Cc1nnc(NC(=O)Cn2c(=O)sc3ccccc32)s1,47.6%
21,O=C(CCN1C(=O)c2ccccc2C1=O)NCCN1CCOCC1,-17.4%

row,SMILES,inhibition
1,CC(=O)Nc1cccc2c1[n+]([O-])c(C)c(C)[n+]2[O-],5%
2,Cc1ccc(-c2cnc(NC(=O)CCC(=O)N(C)Cc3ccccc3)n2C)cc1,1%
3,CCOc1ccc2cc(C#N)c(SCC(=O)OC)nc2c1,4.1%
4,CCOC(=O)CNC(=O)c1nn(-c2cccc(OC)c2)c(=O)c2ccccc12,5.3%
5,CC(C(=O)N1CCOCC1)N1c2cccc3cccc(c23)S1(=O)=O (stereo not drawn),80.5% (active)
6,CC(c1ccco1)N(C(=O)c1ccc(S(=O)(=O)N2CCCCC2)cc1)c1ccccn1 (stereo not drawn),59.1% (active)
7,Cc1ccc(Cn2ccc(NC(=O)C3C4CCC(C4)C3C(=O)O)n2)cc1 (stereo not drawn),15%
8,O=C(Cn1c(=S)nc2ccccn21)N1CCc2ccccc2C1,23.6%
9,Cc1nnc(NC(=O)Nc2ccc(Cl)c(Cl)c2)s1,-9.1%
10,CCc1nnc(NS(=O)(=O)c2ccc(NS(=O)(=O)c3ccccc3)cc2)s1,-6.3%
11,C=CCn1c(COc2cccc3cccnc23)nnc1SCC(=O)OC,26.2%
12,COc1ccc(CNC(=O)c2cc3c(=O)n4ccccc4nc3n(CC3CCCO3)c2=N)cc1 (stereo not drawn),6.2%
13,CCOc1cc2c(cc1OCC)C(C(=O)O)C(c1ccc(OC)c(O)c1)N(C)C2=O (stereo not drawn),-11.4%
14,CCN(Cc1ccncc1)C(=O)c1cccc(S(=O)(=O)N2CCOCC2)c1,97% (active)
15,O=c1c2ccccc2oc2nc(C3CCCCC3)n(Cc3ccco3)c(=O)c12,50.7% (active)
16,N#Cc1nc(Cc2cccc3ccccc23)oc1NCc1ccc2c(c1)OCO2,48.7%
17,Cc1cc(C)cc(NS(=O)(=O)c2ccc(Oc3ncc(C(F)(F)F)cc3Cl)cc2)c1,9.5%
18,CCN(c1ccccc1)S(=O)(=O)c1cccc(C(=O)O)c1,3.1%
19,COc1ccc(-n2nnnc2SCC(=O)Nc2ccccc2)cc1,48.1%
20,COCCn1c(SCc2nc3cc(OC)c(OC)cc3c(=O)[nH]2)nnc1-c1ccncc1,-13.4%
21,O=C(Cn1nc(C(F)(F)F)c2c1CCC2)NCc1ccc(F)cc1,45.9%
